Bioassay records from PubChem.
Rab9 prom act: Rab9 promoter activation; Huh7 Rab9 promoter-luciferase reporter, luminescence, 24 h; Potency, µM (titrated, usually from 9.22 µM), for the others: at the top dose activation, negative = inhibition, hits mostly activators; 320,000 tested, 2.8% active; AID 485297; further: % of control where 0% means no effect; nearly all actives have a fitted effect of over 60% in size
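Huh7 cells stably carrying a Rab9 promoter-luciferase reporter, 1500 cells per well in OP-MEM I with 10% FBS, treated with compound 24 hours at 37C. Luciferase activity read by luminescence after 10 minutes with Amplite reagent.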
ELG1 genotox: inducers of genotoxicity in HEK293T ELG1-luciferase cells | 330,000 tested, 1.3% active | Potency, µM (doses to about 46 µM), without a hit: top-dose activity change, positive = activation, most hits filed as activators | AID 504466 | HEK293T ELG1-luciferase reporter, luminescence, 16 h; further: % of control where 0% means no effect; nearly all actives have a fitted effect of over 60% in size
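Luminescence read-out: rising ELG1-luciferase signal, reflecting elevated ELG1 protein under genetic stress, flags genotoxic compounds. Cells were treated for 16 hr at 37 °C before ONE-Glo detection.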
p53 reactivator: re-activators of mutant p53 | AID 504706 | H1299 p53-A138V BP100-luciferase reporter, luminescence, 24 h | Potency, µM (series often up to 92.2 µM), for inactives: top-dose activity change, positive = activation, most hits filed as activators | 320,000 tested, 0.063% active; further: % of control where 0% means no effect; nearly all actives have a fitted effect of over 45% in size
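H1299 (p53-null), stable ts p53-A138V + BP100-Luc; 1000 cells/well, Opti-MEM/10% FBS; cpd 4 pt, 1:5; 24 h, 37 deg C, 5% CO2; detection reagent 10 min RT; luminescence.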
NPC1 prom act: activates the NPC1 promoter; Potency, µM (doses to about 9.22 µM), inactives show at the highest dose activation, usual class: activators; 320,000 tested, 2.4% active; Huh7 NPC1 promoter luciferase reporter, 24 h; AID 485313; further: % of control where 0% means no effect; nearly all actives have a fitted effect of over 60% in size
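In 1536-well qHTS, Huh7 cells harboring an NPC1 promoter–luciferase construct received compound for 24 h; activation was quantified by luminescence following luciferase reagent addition.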
FLuc counter: firefly luciferase modulation, counter-screen for miR-21 project; AID 588342; 360,000 tested, 6.9% active; P08659; purified FLuc, Km substrates, luminescence inhibition; Potency, µM (top dose mostly 57.5 µM), without a hit: at the top dose activity change, negative = inhibition, actives largely listed as inhibitors;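 further: plate controls were vehicle for no effect and reference inhibitor for full effect; nearly all actives have a fitted effect of over 55% in size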
Target sequence (P08659 whole entry, looked up): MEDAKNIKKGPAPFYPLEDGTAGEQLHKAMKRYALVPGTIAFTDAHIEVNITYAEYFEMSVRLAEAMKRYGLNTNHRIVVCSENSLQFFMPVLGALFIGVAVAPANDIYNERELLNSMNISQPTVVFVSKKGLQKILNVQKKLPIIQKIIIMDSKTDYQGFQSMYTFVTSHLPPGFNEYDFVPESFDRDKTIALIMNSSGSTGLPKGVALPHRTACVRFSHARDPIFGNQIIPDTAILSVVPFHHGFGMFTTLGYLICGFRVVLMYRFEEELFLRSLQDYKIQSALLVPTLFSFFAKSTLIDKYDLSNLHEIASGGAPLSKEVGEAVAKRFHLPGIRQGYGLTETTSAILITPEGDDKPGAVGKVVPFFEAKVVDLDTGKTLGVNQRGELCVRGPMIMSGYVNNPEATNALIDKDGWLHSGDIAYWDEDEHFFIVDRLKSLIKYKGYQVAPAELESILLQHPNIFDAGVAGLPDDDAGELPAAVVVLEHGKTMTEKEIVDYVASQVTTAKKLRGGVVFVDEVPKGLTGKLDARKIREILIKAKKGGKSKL
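Purified P. pyralis luciferase (10nM final) with 10uM D-luciferin and 10uM ATP (Km levels) in 50mM Tris acetate pH 7.5, 10mM Mg acetate, 0.01% Tween-20, 0.05% BSA; qHTS 6-point titration, ~60 µM downward; luminescence read.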
SMN2 splice up: SMN2 splice variant enhancement; AID 1458; Potency, µM (highest dose often 46.1 µM), for the others: top-dose activity change, positive = activation, most hits filed as activators; 210,000 tested, 2.8% active; HEK293 SMN2-luciferase splicing reporter, luminescence, 30-36 h; further: % of control where 0% means no effect; nearly all actives have a fitted effect of over 55% in size
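qHTS luciferase splicing reporter: luminescence rises when SMN2 exon 7 is included in transfected HEK293 cells. Compound exposure lasted 30-36 h at 37C, with 4.5 mM final sodium butyrate as control, followed by a ONE-Glo read.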
Numbers without * were called inactive; [ ] = another dose, or the depositor's remark. Hits are enriched below; roughly 7.4% of the tested compounds scored in any of these assays. The call rests on the fitted dose curve; in most records, active means well fitted curve in the direction sought with a large enough effect; inconclusive means small, poorly fitted or top-dose-only effect, or another doubt; inactive means no such curve, though single readings can be large; an effect the other way counts as inactive or inconclusive. Potency means the concentration at half of the fitted maximal effect.

Screening O=C(NNc1ccc([N+](=O)[O-])cc1)Nc1ccccc1 returned Rab9 prom act -0.5%, ELG1 genotox 3.2%, NPC1 prom act 3.0% and FLuc counter 21.3µM*.
CCCCC#Cc1ccc2c(c1)COc1c3ccccc3nn1-2 was read as Rab9 prom act 7.08µM*, ELG1 genotox inconclusive, p53 reactivator 22.1%, NPC1 prom act 0.355µM* and FLuc counter 2.69µM*.
Screening COc1ccc2nc(NC(=O)c3ccoc3C)sc2c1 returned Rab9 prom act 0.447µM*, ELG1 genotox inconclusive, p53 reactivator inconclusive, NPC1 prom act 0.631µM*, FLuc counter 1.2µM* and SMN2 splice up 2µM*.
`Cc1ccc(NC(=O)CCC(=O)c2cccs2)cc1F` gave Rab9 prom act inconclusive, ELG1 genotox 17.9%, p53 reactivator 24.5%, NPC1 prom act 19.8% and FLuc counter 8.49µM*.
CC(C)(C)NS(=O)(=O)c1cc(C(=O)O)ccc1Cl was read as Rab9 prom act -3.7%, ELG1 genotox 0.1%, p53 reactivator 5.9%, NPC1 prom act -3.4%, FLuc counter -8.2% and SMN2 splice up 3.1%.
CCOc1ccc(CCNC(=O)c2ccc(CS(=O)Cc3ccccc3Cl)o2)cc1 (stereo not given) was read as Rab9 prom act 8.2%, ELG1 genotox -6.9%, p53 reactivator 18.9%, NPC1 prom act 13.5% and FLuc counter 23.9µM*.
Fc1ccc(-c2nnn(Cc3ccccc3Cl)n2)cc1 was read as Rab9 prom act 1.5%, ELG1 genotox 8.2%, p53 reactivator 18.1%, NPC1 prom act 13.9% and FLuc counter inconclusive.
For COCC(C)n1c(C)cc(C(=O)CSc2nnc(-c3ccco3)o2)c1C (stereo not given) the results were ELG1 genotox -2.2% and p53 reactivator 11.9%.
For O=[N+]([O-])c1ccc(NCc2ccc(Cl)cc2)nc1 the results were Rab9 prom act inconclusive, ELG1 genotox inconclusive, p53 reactivator 16.9%, NPC1 prom act inconclusive and FLuc counter 15.1µM*.
O=C(c1ccco1)N1N=C(c2cccs2)CC1c1ccc(F)cc1 (stereo not given) was read as Rab9 prom act -2.9%, ELG1 genotox -0.8%, p53 reactivator -6.0%, NPC1 prom act 6.6%, FLuc counter -3.2% and SMN2 splice up -9.0%.
`CCc1ccc(/C=C/C(=O)C2C(=O)c3ccccc3C2=O)cc1` gave Rab9 prom act inconclusive, ELG1 genotox 0.8%, p53 reactivator 5.3%, NPC1 prom act inconclusive, FLuc counter 0.426µM* and SMN2 splice up inconclusive.
CCC(CC)C(=O)Nc1c(C(=O)N2CCN(c3ccccc3F)CC2)oc2ccccc12 was read as FLuc counter -15.1%.
For Cc1nc2cc(NC(=O)N3CCCCC3)ccc2n1C the results were Rab9 prom act 29.6%, ELG1 genotox inconclusive, p53 reactivator inconclusive, NPC1 prom act 20.3%, FLuc counter inconclusive and SMN2 splice up 12.6µM*.
CC1(C)S[C@@H]2[C@H](NC(=O)COc3ccccc3)C(=O)N2[C@H]1C(=O)O (tested in a mixture with another compound) was read as SMN2 splice up -9.9%[20.6 µM].
O=C(CSc1ccc(F)cc1)Nc1ccccc1Br was read as Rab9 prom act 15.1%, ELG1 genotox 11.2%, p53 reactivator 22.8%, NPC1 prom act 13.7%, FLuc counter inconclusive and SMN2 splice up -19.9%.
Screening Cc1nn(-c2ccc(N3CCOCC3)nn2)c(C)c1CCC(=O)Nc1ccc(F)cc1F returned FLuc counter -11.8%.
For Cc1ccccc1C(=O)OCc1cc(=O)n2nc(C(C)C)sc2n1 the results were FLuc counter 16.9µM*.
O=C(Nc1nc2ccc(SC(F)F)cc2s1)c1ccc(NS(=O)(=O)c2ccc(F)c(F)c2)cc1 was read as Rab9 prom act 24.7%, ELG1 genotox -2.8%, p53 reactivator inconclusive, NPC1 prom act 13.4%, FLuc counter 15.1µM* and SMN2 splice up -4.0%.
`CCOc1ccc(S(=O)(=O)NCCc2sc3nc(-c4ccc(C)cc4)nn3c2C)cc1` gave FLuc counter -11.9%.
For Cc1oc2c(c(C)cc3oc(=O)c(CC(=O)N[C@@H](CCCNC(N)=O)C(=O)O)c(C)c32)c1C the results were Rab9 prom act -4.4%, ELG1 genotox -5.0%, p53 reactivator -3.7%, NPC1 prom act 0.9% and FLuc counter -10.4%.
`O=C(Nc1nc2ccccc2n1CCN1CCOCC1)c1cccc([N+](=O)[O-])c1` gave Rab9 prom act -2.0%[46.1 µM] and NPC1 prom act 2.0%[46.1 µM].
COc1ccc(C2=NN(C(=O)CN3CCCCC3)C(c3ccc(C)cc3)C2)cc1 (stereo not given) was read as Rab9 prom act -2.7%, ELG1 genotox -6.7%, p53 reactivator -1.4%, NPC1 prom act -8.5%, FLuc counter -2.0% and SMN2 splice up -6.8%.
Screening O=C(NC(=S)Nc1ccc(CN2CCOCC2)cc1)c1ccc2c(c1)OCCO2 returned Rab9 prom act 22.8%, ELG1 genotox -4.7%, p53 reactivator 13.0%, NPC1 prom act inconclusive and FLuc counter 16.9µM*.
`COc1ccc(CCC(=O)NCCc2csc(-c3ccc(C(F)(F)F)cc3)n2)cc1` gave FLuc counter 2.8%.
For O=C1CN(c2nc(-c3cccs3)nc3sc4c(c23)CCCC4)CCN1 the results were Rab9 prom act -44.5%, ELG1 genotox inconclusive, p53 reactivator -3.0%, NPC1 prom act -37.2%, FLuc counter 6.01µM* and SMN2 splice up inconclusive.
COc1ccc(NC(=O)c2ccc(NC(=O)c3ccncc3)cc2)cc1 was read as Rab9 prom act -6.7%, ELG1 genotox 10.3µM*, p53 reactivator 8.2%, NPC1 prom act 0.5% and FLuc counter 0.9%.
For O=C(Nc1cccc(Cl)c1)c1cc(-c2ccco2)on1 the results were Rab9 prom act -1.7%, ELG1 genotox 4.0%, p53 reactivator 11.3%, NPC1 prom act 2.0% and FLuc counter 2.69µM*.
Screening COc1ccc(NC(=O)c2cccnc2)cc1 returned Rab9 prom act 12.0%, ELG1 genotox 9.9%, NPC1 prom act 0.6% and FLuc counter -1.9%.
